PubChem BioAssay (Tox21)
Where “and” joins values, the source holds several entries; their conditions need not be identical. Identical values can stand only once. Records with an inconclusive call do not appear. Calls of active or inactive are those of the source. Unless noted, calls come from the whole dose curve; as a rule, active = well fitted curve in the direction sought with a large enough effect in the repeat runs; inconclusive = weak or mixed curves; inactive = no such curve, though single readings can be large; an effect the other way counts as inactive or inconclusive.

Columns and labels:
[1] = qHTS assay to identify small molecule agonists of the RXR signaling pathway - cell viability counter screen (AID 1159529);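 note: HEK 293T cells carrying an RXR-alpha UAS beta-lactamase reporter; series mostly up to about 77 µM; nearly all actives have a fitted effect of over 50% in size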
Outline: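 Counter screen: CellTiter-Glo luminescence. Cells: RXR-alpha-UAS-bla HEK 293T. Medium: 2% charcoal-stripped FBS. Treatment: 16 h, 37 C. Reagent incubation: 30 min, RT.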

[2] = qHTS assay to identify small molecule antagonists of the retinoid acid receptor (RAR) signaling pathway - cell viability counter screen (AID 1159551); note: nearly all actives have a fitted effect of over 35% in size
Outline: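 Cytotoxicity counter screen in C3RL4 cells: 6 h compound exposure with 1 uM retinol (final), viability from cellular ATP by luminescence.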

[3] = qHTS assay to identify small molecule antagonists of the retinoic acid receptor (RAR) signaling pathway (AID 1159552; note: nearly all actives have a fitted effect of over 50% in size)
Outline: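 Antagonism of retinol-induced RARE reporter activity was measured in C3RL4 cells. Exposure to compounds and 1 uM final retinol lasted 6 hr at 37 C, with luminescence as endpoint.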

[4] = qHTS assay to identify small molecule antagonists of the estrogen related receptor (ERR) signaling pathway from Tox21 library - cell viability counter screen (AID 1224834); note: nearly all actives have a fitted effect of over 30% in size
Outline: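 Cytotoxicity of test substances is gauged in the same ERR cells used for the antagonist screen, after 17.5 h of compound treatment at 37 C, by CellTiter-Fluor fluorescence measured after 30 min.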

[5] = qHTS assay to identify small molecule agonists of the constitutive androstane receptor (CAR) signaling pathway - cell viability counter screen (AID 1224836); note: series mostly up to about 92 µM; nearly all actives have a fitted effect of over 45% in size
Outline: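 Double-stable HepG2 hepatoma cells (hCAR plus CYP2B6-2.2kb) are treated for 23 h at 37 C with test compounds in 15-point concentration series. PK11195 at 0.75 uM final is co-added. Cell viability is quantified by CellTiter-Fluor.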

[6] = qHTS assay to identify small molecule antagonists of the constitutive androstane receptor (CAR) signaling pathway - cell viability counter screen (AID 1224837); note: series mostly up to about 92 µM; nearly all actives have a fitted effect of over 45% in size
Outline: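 Multiplexed cytotoxicity read-out for the CAR antagonist screen: double-stable HepG2-CYP2B6-hCAR cells co-treated with 50 nM CITCO (final) and compound over 15 concentrations, incubated 23 hr, then assessed by CellTiter-Fluor fluorescence.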

[7] = target: Nuclear receptor subfamily 1 group I member 3 (Homo sapiens) (UniProt Q14994); assay: qHTS assay to identify small molecule antagonists of the constitutive androstane receptor (CAR) signaling pathway (AID 1224838); note: nearly all actives have a fitted effect of over 40% in size
Outline: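 Compounds were titrated across 15 concentrations onto HepG2 cells double-stably expressing hCAR and a CYP2B6-2.2kb reporter, together with 50 nM CITCO (final). After 24 h at 37 C, luciferase activity was measured by luminescence.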

[8] = target: Nuclear receptor subfamily 1 group I member 3 (Homo sapiens) (UniProt Q14994); assay: qHTS assay to identify small molecule agonists of the constitutive androstane receptor (CAR) signaling pathway (AID 1224839); note: nearly all actives have a fitted effect of over 15% in size; note: potency is the fitted concentration of half-maximal effect;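 for activation: HepG2 cells stably carrying human CAR and a CYP2B6 luciferase reporter; series mostly up to about 92 µM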
Outline: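 Readout: firefly luciferase luminescence via ONE-Glo. System: HepG2 double-stable for hCAR and CYP2B6-2.2kb. Conditions: 15-point compound titration, PK11195 at 0.75 uM final, 24 h incubation.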

[9] = qHTS assay to identify small molecule antagonists of the estrogen related receptor signaling pathway with the pleiotropic PPARgamma coactivator (PGC) from Tox21 10K library - cell viability counter screen (AID 1224840; active = well fitted cell-killing curve with a large enough effect in the repeat runs, not every such curve was filed as active; note: nearly all actives have a fitted effect of over 40% in size)
Outline: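 Step one, plate 2,000 PGC/ERR cells per well; step two, incubate 6 h at 37 C/5% CO2; step three, pin-transfer compounds; step four, incubate 17.5 h; step five, add CellTiter-Fluor and read fluorescence after 30 min.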

[10] = qHTS assay to identify small molecule antagonists of the estrogen related receptor signaling pathway with the pleiotropic PPARgamma coactivator (PGC) from Tox21 10K library (AID 1224841; call rule not given here; note: series mostly up to about 92 µM; actives are mostly falling curves and most rising ones were filed inactive; nearly all actives have a fitted effect of over 50% in size)
Outline: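 Antagonism in this quantitative HTS is taken from loss of luciferase signal in PGC/ERR cells. Cells (2,000/well) are treated with compounds in DMSO after a 6 h settling period and read by One-Glo luminescence after 18 h.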

[11] = qHTS assay to identify small molecule agonists of the estrogen related receptor signaling pathway with the pleiotropic PPARgamma coactivator (PGC) from Tox21 10K library (AID 1224842); note: nearly all actives have a fitted effect of over 15% in size
Outline: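 PGC/ERR reporter cells (NTP line) were seeded 2,000 per well, rested 6 h at 37 C/5% CO2, then pin-dosed with compounds in DMSO for 18 h at 37 C; luciferase read by One-Glo luminescence after 30 min at room temperature.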

[12] = target: Thyrotropin receptor (Homo sapiens) (UniProt P16473); assay: qHTS assay to identify small molecule agonists of the thyroid stimulating hormone receptor (TSHR) signaling pathway (AID 1224843; calls by dose curve; note: nearly all actives have a fitted effect of over 45% in size)
Outline: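 TSHR-expressing HEK293 cells (800 per well) were exposed to compounds for 30 min at room temperature. cAMP was then detected by HTRF competition with cAMP-d2 and anti-cAMP cryptate, read after 1 h at room temperature. Fifteen concentrations, triplicate.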

[13] = qHTS assay to identify small molecule antagonists of the estrogen related receptor (ERR) signaling pathway - cell viability counter screen (AID 1224818);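 note: series mostly up to about 46 µM; viability measured after 17.5 h of compound exposure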
Outline: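 Cells carrying the ERR pathway reporter were seeded and incubated for 6 hours before compound addition. After a 17.5-hour exposure at 37 C, live-cell protease activity was measured by CellTiter-Fluor fluorescence following 30 minutes of incubation.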

[14] = qHTS assay to identify small molecule antagonists of the estrogen related receptor signaling pathway with the pleiotropic PPARgamma coactivator (PGC) cell viability counter screen (AID 1224822;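 note: series mostly up to about 46 µM; viability read after 17.5 h compound exposure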)
Outline: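 Seed PGC/ERR cells (2,000/well); incubate 6 h at 37 C/5% CO2; pin-transfer compounds in DMSO; incubate 17.5 h at 37 C; add CellTiter-Fluor; after 30 min read fluorescence.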

[15] = target: Luciferin 4-monooxygenase (Photinus pyralis) (UniProt P08659); assay: qHTS assay to identify small molecule inhibitors of firefly luciferase (AID 1224835); note: nearly all actives have a fitted effect of over 25% in size; note: potency is the fitted concentration of half-maximal effect; for activity change, negative = inhibition: series mostly up to about 120 µM
Outline: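 Quantitative HTS format; KM concentrations of both substrates. Purified P. pyralis FLuc activity quantified from luminescence images.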

[16] = qHTS assay to identify small molecule agonists of the retinoic acid receptor (RAR) signaling pathway (AID 1159553)
Outline: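 Agonist activity was scored in C3RL4 cells bearing a retinoic acid response element luciferase construct. Cells were treated with compounds for 6 hr at 37 C, and luciferase signal was measured as luminescence.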

[17] = qHTS assay to identify small molecule agonists of the estrogen related receptor (ERR) signaling pathway (AID 1224820)
Outline: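 Quantitative HTS of the LOPAC library used NTP ERR reporter cells treated 18 h at 37 C. Signal is luminescence after One-Glo addition and a 30 min room-temperature incubation.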

[18] = tested on: estrogen-related receptor alpha (ERRalpha) with PGC-1alpha coactivator, human; assay: qHTS assay to identify small molecule antagonists of the estrogen related receptor signaling pathway with the pleiotropic PPARgamma coactivator (PGC) (AID 1224821; calls by dose curve;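 note: series mostly up to about 46 µM; lower luminescence signal means antagonism of PGC/ERR signalling; nearly all actives have a fitted effect of over 50% in size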)
Outline: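 Quantitative HTS for antagonism: PGC/ERR cells received compounds after 6 h attachment and were incubated 18 h at 37 C, with luminescence (One-Glo) as the endpoint.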

[19] = qHTS assay to identify small molecule agonists of the estrogen related receptor signaling pathway with the pleiotropic PPARgamma coactivator (PGC) (AID 1224823)
Outline: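 Cell-based luciferase assay in the NTP-supplied PGC/ERR line, 2,000 cells/well; 18 h compound exposure at 37 C, luminescence after One-Glo.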
% is set by controls: 0 for no effect and ±100 for the full control effect.

Chain of Luciferin 4-monooxygenase (Photinus pyralis) (P08659 whole entry, looked up): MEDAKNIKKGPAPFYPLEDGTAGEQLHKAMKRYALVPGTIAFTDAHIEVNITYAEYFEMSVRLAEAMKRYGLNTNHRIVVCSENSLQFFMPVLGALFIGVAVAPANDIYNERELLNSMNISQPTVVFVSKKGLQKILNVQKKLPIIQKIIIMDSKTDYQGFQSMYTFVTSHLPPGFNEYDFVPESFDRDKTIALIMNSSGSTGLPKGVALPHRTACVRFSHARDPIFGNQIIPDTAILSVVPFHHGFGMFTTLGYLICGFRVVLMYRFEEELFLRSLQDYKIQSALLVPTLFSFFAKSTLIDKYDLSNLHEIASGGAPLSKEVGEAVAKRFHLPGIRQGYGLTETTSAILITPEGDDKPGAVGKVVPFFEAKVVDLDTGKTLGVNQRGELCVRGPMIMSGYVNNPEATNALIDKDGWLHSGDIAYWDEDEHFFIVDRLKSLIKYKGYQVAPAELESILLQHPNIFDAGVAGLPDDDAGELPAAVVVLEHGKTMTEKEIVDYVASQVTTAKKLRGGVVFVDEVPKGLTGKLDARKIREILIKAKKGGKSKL
Chain of Thyrotropin receptor (Homo sapiens) (P16473 whole entry, looked up): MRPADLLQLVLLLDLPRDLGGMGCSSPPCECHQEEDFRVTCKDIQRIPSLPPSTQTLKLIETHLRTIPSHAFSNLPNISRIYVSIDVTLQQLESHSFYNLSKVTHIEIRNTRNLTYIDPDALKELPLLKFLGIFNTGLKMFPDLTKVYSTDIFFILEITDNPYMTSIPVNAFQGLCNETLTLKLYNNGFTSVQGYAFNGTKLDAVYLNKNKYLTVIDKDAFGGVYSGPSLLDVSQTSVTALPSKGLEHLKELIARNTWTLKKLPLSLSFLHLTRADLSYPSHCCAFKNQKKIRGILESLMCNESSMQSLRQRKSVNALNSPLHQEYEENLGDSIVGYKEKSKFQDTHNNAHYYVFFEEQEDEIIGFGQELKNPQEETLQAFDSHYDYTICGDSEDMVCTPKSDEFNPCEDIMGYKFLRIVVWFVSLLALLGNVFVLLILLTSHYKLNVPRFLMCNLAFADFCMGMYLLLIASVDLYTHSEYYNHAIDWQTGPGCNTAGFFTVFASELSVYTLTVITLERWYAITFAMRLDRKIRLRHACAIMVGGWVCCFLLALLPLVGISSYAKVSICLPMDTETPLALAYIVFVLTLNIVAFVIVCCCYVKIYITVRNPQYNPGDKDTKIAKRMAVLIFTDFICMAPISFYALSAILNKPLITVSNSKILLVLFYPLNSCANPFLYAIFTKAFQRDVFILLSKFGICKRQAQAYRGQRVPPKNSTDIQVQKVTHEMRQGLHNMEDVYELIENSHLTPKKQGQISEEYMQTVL
Chain of Nuclear receptor subfamily 1 group I member 3 (Homo sapiens) (Q14994 whole entry, looked up): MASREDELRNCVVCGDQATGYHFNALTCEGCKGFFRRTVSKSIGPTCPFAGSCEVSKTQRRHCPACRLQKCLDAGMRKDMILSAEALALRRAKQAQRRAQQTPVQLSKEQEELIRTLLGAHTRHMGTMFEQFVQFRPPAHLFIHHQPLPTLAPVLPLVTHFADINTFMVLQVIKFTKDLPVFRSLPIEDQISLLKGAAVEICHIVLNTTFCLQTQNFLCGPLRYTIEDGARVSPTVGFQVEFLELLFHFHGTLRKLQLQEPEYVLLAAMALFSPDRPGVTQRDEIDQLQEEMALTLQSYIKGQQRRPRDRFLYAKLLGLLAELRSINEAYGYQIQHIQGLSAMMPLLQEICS

C1CN(CCOCCN2CCOCC2)CCO1
inactive: Potency [1] | outcome [2] | Potency [3] | Potency [4] | Potency [5] | Potency [6] | Potency [7] | Potency [8] | Potency [9] | Potency [10] | outcome [11] | Potency [12]

O=c1cc(-c2ccccc2)oc2ccccc12
inactive: Potency [1] | outcome [2] | Potency [3] | outcome [13] | outcome [14] | Potency [4] | Potency [5] | Potency [6] | Potency [9]
active: Potency [15] 7.97 µM and 12.6 µM | Potency [8] 27.3 µM and 21.6 µM

CN1CC(=O)NC1=N
inactive: Potency [1] | outcome [2] | Potency [3] | Potency [16] | Potency [4] | Potency [15] | Potency [5] | Potency [6] | Potency [7] | Potency [8] | Potency [9] | Potency [10] | outcome [11] | Potency [12]

O=C(O)Cc1ccc(CCNS(=O)(=O)c2ccc(Cl)cc2)cc1
inactive: Potency [1] | outcome [2] | Potency [3] | Potency [16] | Potency [4] | Potency [5] | Potency [6] | Potency [7] | Potency [8] | Potency [9] | Potency [10] | outcome [11] | Potency [12]

N#Cc1ccc(C2CCCc3cncn32)cc1 (stereo unspecified)
inactive: Potency [1] | outcome [2] | Potency [16] | Potency [4] | Potency [15] | Potency [5] | Potency [6] | Potency [7] | Potency [8] | Potency [9] | Potency [10] | outcome [11] | Potency [12]

Cc1cccn2c(=O)c(-c3nnn[nH]3)cnc12
inactive: Potency [1] | activity change, negative = cytotoxicity [2] 2.52% [at 19 µM] | activity, negative = inhibition [3] 1.95% [at 19 µM] | Potency [16] | viability change, negative = cytotoxic [4] 0.715% [at 19 µM] | activity change, negative = inhibition [15] 1.24% [at 23.6 µM] | viability change, negative = cytotoxic [5] 10.1% [at 19 µM] | activity change, negative = cytotoxicity [6] -0.444% [at 19 µM] | activity, negative = inhibition [7] -0.816% [at 19 µM] | activation [8] 2.7% [at 19 µM] | viability change, negative = cytotoxic [9] 11.8% [at 19 µM] | activity, negative = inhibition [10] 13.5% [at 19 µM] | activation [11] 4.84% [at 19 µM] | Potency [12]

Cc1ccc(=O)n(-c2ccccc2)c1
inactive: Potency [1] | outcome [2] | outcome [13] | outcome [17] | outcome [18] | outcome [14] | outcome [19] | Potency [4] | Potency [15] | Potency [5] | Potency [6] | Potency [7] | Potency [8] | Potency [9] | Potency [10] | outcome [11] | Potency [12]

C=CCS(=O)(=O)O
inactive: Potency [1] | outcome [2] | Potency [3] | Potency [16] | Potency [4] | Potency [15] | Potency [5] | Potency [6] | Potency [7] | Potency [8] | Potency [9] | Potency [10] | outcome [11] | Potency [12]

Cc1cc(O)cc2c1O[C@](C)(CCC[C@H](C)CCC[C@H](C)CCCC(C)C)CC2
inactive: Potency [1] | outcome [2] | Potency [3] | Potency [16] | Potency [4] | Potency [5] | Potency [6] | Potency [7] | Potency [8] | Potency [9] | Potency [10] | outcome [11] | Potency [12]
